Laboratory results: PubChem BioAssay (NCI)
This is part of a sample that, as a whole, favours compounds with a hit. Of some 79,000 tested, about 15% had one in any assay. Unmarked numbers belong to inactive results. Calls of active or inactive are those of the source. Cut-off read from the data, not from the text of the source: active = growth inhibition above about 70%; inactive = the rest.

How the values were obtained:
[1] = NCI Yeast Anticancer Drug Screen. Data for the rad50 strain (AID 155);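 note: 0% = growth of vehicle-only cultures of the same strain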; conditions: S. cerevisiae rad50 strain growth inhibition, stronger effect = higher value
Summary of the method: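 Cells are treated with compound, grown, and their growth is then scored against vehicle-only cultures of the same repair-deficient yeast strain.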

[2] = NCI Yeast Anticancer Drug Screen. Data for the mec2-1 strain (AID 157); conditions: S. cerevisiae mec2-1 strain, stronger effect = higher value
Summary of the method: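 mec2-1 yeast strain, carrying an alteration in DNA damage repair or cell cycle control, was exposed to compounds; growth inhibition was measured relative to vehicle-treated controls.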

[3] = NCI Yeast Anticancer Drug Screen. Data for the sgs1 mgt1 strain (AID 161);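 note: 0% = growth of cultures given vehicle only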; conditions: S. cerevisiae sgs1 mgt1 strain, stronger effect = higher value
Summary of the method: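 This yeast growth screen uses a strain with defined DNA-repair lesions; compound-treated growth is compared with vehicle-treated growth.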

[4] = NCI Yeast Anticancer Drug Screen. Data for the cln2 rad14 strain (AID 165);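 note: 0% = growth equal to vehicle treated cultures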; conditions: S. cerevisiae cln2 rad14 strain, stronger effect = higher value
Summary of the method: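 Yeast carrying cln2 and rad14 alterations (cell cycle control and DNA damage repair) were exposed to compounds. Growth inhibition was measured against vehicle-treated controls.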

[5] = NCI Yeast Anticancer Drug Screen. Data for the bub3 strain (AID 167); conditions: S. cerevisiae bub3 mutant strain, stronger effect = higher value
Summary of the method: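 Part of a panel of yeast mutants defective in DNA damage repair or cell cycle regulation. Each strain is grown with compound, and inhibition is calculated relative to solvent-treated cultures.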

[6] = NCI Yeast Anticancer Drug Screen. Data for the mlh1 rad18 strain (AID 175); conditions: S. cerevisiae mlh1 rad18 strain growth inhibition, stronger effect = higher value
Summary of the method: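 Growth inhibition of the yeast strain was measured after compound exposure and expressed relative to vehicle-treated controls. The strain carries defined defects in DNA damage repair.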

[7] = at 5.0 µM (retest, dose inferred, filed as 0.5)
[8] = at 50.0 µM (retest, dose inferred, filed as 5.0)

## O=C(c1ccccc1)c1cn(/N=C\c2ccccc2)c(=O)nc1-c1ccccc1
[1]; [7]
  growth inhibition: -3%
[1]; [8]
  growth inhibition: 61%
[1]; at 50.0 µM
  growth inhibition: 88.5% (active)
[2]; [7]
  growth inhibition: -13%
[2]; [8]
  growth inhibition: 96% (active)
[2]; at 50.0 µM
  growth inhibition: 80.2% (active)
[3]; [7]
  growth inhibition: 2%
[3]; [8]
  growth inhibition: 94% (active)
[3]; at 50.0 µM
  growth inhibition: 90.9% (active)
[4]; [7]
  growth inhibition: 11%
[4]; [8]
  growth inhibition: 95% (active)
[4]; at 50.0 µM
  growth inhibition: 87.4% (active)
[5]; [7]
  growth inhibition: 16%
[5]; [8]
  growth inhibition: 97% (active)
[5]; at 50.0 µM
  growth inhibition: 89% (active)
[6]; [7]
  growth inhibition: -1%
[6]; [8]
  growth inhibition: 95% (active)
[6]; at 50.0 µM
  growth inhibition: 84.5% (active)

## Nc1nc(N)c(-c2cccc(C(F)(F)F)c2)c(Cc2cccc(C(F)(F)F)c2)n1
[1]; [7]
  growth inhibition: -2%
[1]; [8]
  growth inhibition: 98% (active)
[1]; at 50.0 µM
  growth inhibition: 99.6% (active)
[2]; [7]
  growth inhibition: 14%
[2]; [8]
  growth inhibition: 98% (active)
[2]; at 50.0 µM
  growth inhibition: 99.3% (active)
[3]; [7]
  growth inhibition: -1%
[3]; [8]
  growth inhibition: 98% (active)
[3]; at 50.0 µM
  growth inhibition: 99.3% (active)
[4]; [7]
  growth inhibition: 24%
[4]; [8]
  growth inhibition: 91% (active)
[4]; at 50.0 µM
  growth inhibition: 98.9% (active)
[5]; [7]
  growth inhibition: -4%
[5]; [8]
  growth inhibition: 95% (active)
[5]; at 50.0 µM
  growth inhibition: 99.2% (active)
[6]; [7]
  growth inhibition: 0%
[6]; [8]
  growth inhibition: 99% (active)
[6]; at 50.0 µM
  growth inhibition: 99.6% (active)

## CN(C)CC(=O)OCC[N+](C)(C)C
[1]; [7]
  growth inhibition: -3%
[1]; [8]
  growth inhibition: -2%
[1]; at 50.0 µM
  growth inhibition: -22.1%
[2]; [7]
  growth inhibition: -6%
[2]; [8]
  growth inhibition: -5%
[2]; at 50.0 µM
  growth inhibition: -15.1%
[3]; [7]
  growth inhibition: -3%
[3]; [8]
  growth inhibition: -3%
[3]; at 50.0 µM
  growth inhibition: -12.7%
[4]; [7]
  growth inhibition: -15%
[4]; [8]
  growth inhibition: -10%
[4]; at 50.0 µM
  growth inhibition: 56.4%
[5]; [7]
  growth inhibition: 6%
[5]; [8]
  growth inhibition: 30%
[5]; at 50.0 µM
  growth inhibition: 15.4%
[6]; [7]
  growth inhibition: -4%
[6]; [8]
  growth inhibition: 1%
[6]; at 50.0 µM
  growth inhibition: -15.9%

## C=C(CS(=O)(=O)c1ccccc1)[P+](c1ccccc1)(c1ccccc1)c1ccccc1
[1]; [7]
  growth inhibition: 0%
[1]; [8]
  growth inhibition: 95% (active)
[1]; at 50.0 µM
  growth inhibition: 29.2%
[2]; [7]
  growth inhibition: -6%
[2]; [8]
  growth inhibition: 92% (active)
[2]; at 50.0 µM
  growth inhibition: 37.5%
[3]; [7]
  growth inhibition: -6%
[3]; [8]
  growth inhibition: 95% (active)
[3]; at 50.0 µM
  growth inhibition: 34.4%
[4]; [7]
  growth inhibition: -1%
[4]; [8]
  growth inhibition: 81% (active)
[4]; at 50.0 µM
  growth inhibition: 28.5%
[5]; [7]
  growth inhibition: -3%
[5]; [8]
  growth inhibition: 88% (active)
[5]; at 50.0 µM
  growth inhibition: 2.15%
[6]; [7]
  growth inhibition: -2%
[6]; [8]
  growth inhibition: 92% (active)
[6]; at 50.0 µM
  growth inhibition: 67.5%

## OC1c2ccccc2C2(O)C1C(c1ccccc1)C(c1ccccc1)C2(O)c1ccccc1 (stereo not given)
[1]; [7]
  growth inhibition: 32%
[1]; [8]
  growth inhibition: 95% (active)
[1]; at 50.0 µM
  growth inhibition: 96.7% (active)
[2]; [7]
  growth inhibition: -1%
[2]; [8]
  growth inhibition: 97% (active)
[2]; at 50.0 µM
  growth inhibition: 97% (active)
[3]; [7]
  growth inhibition: 25%
[3]; [8]
  growth inhibition: 96% (active)
[3]; at 50.0 µM
  growth inhibition: 98% (active)
[4]; [7]
  growth inhibition: -4%
[4]; [8]
  growth inhibition: 94% (active)
[4]; at 50.0 µM
  growth inhibition: 95.1% (active)
[5]; [7]
  growth inhibition: -1%
[5]; [8]
  growth inhibition: 95% (active)
[5]; at 50.0 µM
  growth inhibition: 94.8% (active)
[6]; [7]
  growth inhibition: 30%
[6]; [8]
  growth inhibition: 94% (active)
[6]; at 50.0 µM
  growth inhibition: 95.7% (active)

## [Cu+2].c1ccc2n[nH]nc2c1
[1]; [7]
  growth inhibition: 99% (active)
[1]; [8]
  growth inhibition: 99% (active)
[1]; at 50.0 µM
  growth inhibition: 98.8% (active)
[2]; [7]
  growth inhibition: 99% (active)
[2]; [8]
  growth inhibition: 99% (active)
[2]; at 50.0 µM
  growth inhibition: 99.3% (active)
[3]; [7]
  growth inhibition: 98% (active)
[3]; [8]
  growth inhibition: 99% (active)
[3]; at 50.0 µM
  growth inhibition: 98.5% (active)
[4]; [7]
  growth inhibition: 70% (active)
[4]; [8]
  growth inhibition: 99% (active)
[4]; at 50.0 µM
  growth inhibition: 98.3% (active)
[5]; [7]
  growth inhibition: 96% (active)
[5]; [8]
  growth inhibition: 99% (active)
[5]; at 50.0 µM
  growth inhibition: 98.6% (active)
[6]; [7]
  growth inhibition: 99% (active)
[6]; [8]
  growth inhibition: 99% (active)
[6]; at 50.0 µM
  growth inhibition: 98.7% (active)

## COc1ccc2cc(CNCCCCCCCCNCc3ccc4cc(OC)ccc4c3)ccc2c1
[1]; [7]
  growth inhibition: 22%
[1]; [8]
  growth inhibition: 99% (active)
[1]; at 50.0 µM
  growth inhibition: 97.7% (active)
[2]; [7]
  growth inhibition: 6%
[2]; [8]
  growth inhibition: 100% (active)
[2]; at 50.0 µM
  growth inhibition: 97.2% (active)
[3]; [7]
  growth inhibition: 19%
[3]; [8]
  growth inhibition: 99% (active)
[3]; at 50.0 µM
  growth inhibition: 95.1% (active)
[4]; [7]
  growth inhibition: 9%
[4]; [8]
  growth inhibition: 99% (active)
[4]; at 50.0 µM
  growth inhibition: 94.5% (active)
[5]; [7]
  growth inhibition: 9%
[5]; [8]
  growth inhibition: 100% (active)
[5]; at 50.0 µM
  growth inhibition: 93.7% (active)
[6]; [7]
  growth inhibition: 31%
[6]; [8]
  growth inhibition: 99% (active)
[6]; at 50.0 µM
  growth inhibition: 97.2% (active)

## COc1ccc(/C=C/c2ccnc3ccccc23)cc1
[1]; [7]
  growth inhibition: 24%
[1]; [8]
  growth inhibition: 98% (active)
[1]; at 50.0 µM
  growth inhibition: 90.3% (active)
[2]; [7]
  growth inhibition: 20%
[2]; [8]
  growth inhibition: 99% (active)
[2]; at 50.0 µM
  growth inhibition: 92.2% (active)
[3]; [7]
  growth inhibition: 22%
[3]; [8]
  growth inhibition: 99% (active)
[3]; at 50.0 µM
  growth inhibition: 89.7% (active)
[4]; [7]
  growth inhibition: 25%
[4]; [8]
  growth inhibition: 96% (active)
[4]; at 50.0 µM
  growth inhibition: 89% (active)
[5]; [7]
  growth inhibition: 48%
[5]; [8]
  growth inhibition: 99% (active)
[5]; at 50.0 µM
  growth inhibition: 86.5% (active)
[6]; [7]
  growth inhibition: 29%
[6]; [8]
  growth inhibition: 98% (active)
[6]; at 50.0 µM
  growth inhibition: 86% (active)

## COc1ccc(CC2=CC(=O)C(=O)C=C2C)cc1
[1]; [7]
  growth inhibition: 2%
[1]; [8]
  growth inhibition: 27%
[1]; at 50.0 µM
  growth inhibition: 47.4%
[2]; [7]
  growth inhibition: 0%
[2]; [8]
  growth inhibition: 29%
[2]; at 50.0 µM
  growth inhibition: 11.2%
[3]; [7]
  growth inhibition: 9%
[3]; [8]
  growth inhibition: 39%
[3]; at 50.0 µM
  growth inhibition: 47%
[4]; [7]
  growth inhibition: 0%
[4]; [8]
  growth inhibition: 4%
[4]; at 50.0 µM
  growth inhibition: 11.2%
[5]; [7]
  growth inhibition: -2%
[5]; [8]
  growth inhibition: 21%
[5]; at 50.0 µM
  growth inhibition: 38%
[6]; [7]
  growth inhibition: 14%
[6]; [8]
  growth inhibition: 51%
[6]; at 50.0 µM
  growth inhibition: 36.4%

## Fc1cccc(CSc2ncnc3c2ncn3C2CCCS2)c1 (stereo not given)
[1]; [7]
  growth inhibition: 4%
[1]; [8]
  growth inhibition: 70% (active)
[1]; at 50.0 µM
  growth inhibition: 84.9% (active)
[2]; [7]
  growth inhibition: 1%
[2]; [8]
  growth inhibition: 87% (active)
[2]; at 50.0 µM
  growth inhibition: 90% (active)
[3]; [7]
  growth inhibition: 6%
[3]; [8]
  growth inhibition: 92% (active)
[3]; at 50.0 µM
  growth inhibition: 93.3% (active)
[4]; [7]
  growth inhibition: 26%
[4]; [8]
  growth inhibition: 87% (active)
[4]; at 50.0 µM
  growth inhibition: 82% (active)
[5]; [7]
  growth inhibition: 1%
[5]; [8]
  growth inhibition: 82% (active)
[5]; at 50.0 µM
  growth inhibition: 90% (active)
[6]; [7]
  growth inhibition: 3%
[6]; [8]
  growth inhibition: 88% (active)
[6]; at 50.0 µM
  growth inhibition: 92.5% (active)
